Only some compounds are listed: those with a hit (about 3% of all), similar ones and a draw of the others.
Bfl-1 A1 inh: inhibitors of the anti-apoptotic protein A1, read as caspase activation; MEF A1-2A-BIM cells, Caspase-Glo 3/7 luminescence, 3 h; percent of clofoctol response, vehicle zero; caspase activation, % (concentration not given with the values); actives 0.066% (n = 330,000); AID 2462;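 active means over half of replicate activation scores above 10%, or exactly half above 10 with the replicate mean above 10; inconclusive means replicate mean below 10 yet half the replicates above 10; inactive means over half of replicates below 10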
NALP3 yeast inh: blocks the NALP3 inflammasome reconstituted in yeast; Yeast reconstituted NLRP3/ASC/caspase-1, beta-gal luminescence, 24 h; inhibition, % at 10 µM; actives 0.39% (n = 330,000); AID 2825;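 active means inhibition of 50% or more; inactive means inhibition below 50%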
SUMO Mot1 rescue: blocks SUMOylation pathway, rescuing yeast Mot1-301 growth; S. cerevisiae Mot1-301 growth rescue, ATP luminescence, 38.5C; percent above DMSO median, 100 means doubled; growth rescue, % at 18.8 µM; actives 1% (n = 320,000);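 active means every valid replicate shows activation above 250% relative to neutral control wells; inactive means the rest, any valid replicate at or below 250%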
CHT inh: human CHT choline transport inhibition | CHT-expressing cells, membrane potential dye, choline response; hits give low values | actives 0.86% (n = 310,000) | AID 488975 | Q9GZV3 | B-score at 10 µM;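 active means B-score over 3 SD under the library average, and starting fluorescence ratio not unusually high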;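 further: choline stimulus applied at its EC90 after an EC20 pre-addition; B-score computed on integrated fluorescence ratio after choline addition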
Target sequence (Q9GZV3 whole entry, looked up): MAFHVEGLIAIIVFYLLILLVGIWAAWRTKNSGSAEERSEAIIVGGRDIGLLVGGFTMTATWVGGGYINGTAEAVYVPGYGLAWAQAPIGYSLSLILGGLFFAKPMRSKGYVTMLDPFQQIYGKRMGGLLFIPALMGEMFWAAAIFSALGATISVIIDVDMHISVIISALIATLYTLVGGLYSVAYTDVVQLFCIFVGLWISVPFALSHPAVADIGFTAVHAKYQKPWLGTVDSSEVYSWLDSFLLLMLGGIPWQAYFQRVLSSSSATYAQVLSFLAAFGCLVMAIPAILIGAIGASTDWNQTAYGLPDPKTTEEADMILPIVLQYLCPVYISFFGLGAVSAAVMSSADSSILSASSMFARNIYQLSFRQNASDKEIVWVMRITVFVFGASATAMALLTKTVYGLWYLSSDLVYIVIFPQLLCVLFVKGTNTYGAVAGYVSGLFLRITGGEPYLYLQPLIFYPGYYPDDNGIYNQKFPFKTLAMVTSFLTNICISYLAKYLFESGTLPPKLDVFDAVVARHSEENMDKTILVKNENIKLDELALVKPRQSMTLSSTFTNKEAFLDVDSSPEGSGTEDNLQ
NALP1 inh: blocks the NALP1 inflammasome reconstituted in yeast | S. cerevisiae NALP1/ASC/caspase-1 growth, X-gal OD620, 72 h | inhibition, % at 10 µM | actives 0.61% (n = 280,000); in the data active means inhibition mostly above about 24%, no sharp cut-off; inactive means mostly below about 32%
CHT PAM: human CHT allosteric activation; Q9GZV3; CHT-expressing cells, membrane potential dye, choline EC20; hits give high values; LV-AA mutant CHT in HEK293 cells; B-score at 10 µM; actives 0.49% (n = 310,000); AID 488977;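 active means initial fluorescence not abnormally high and integrated response B-score, plate-corrected, over 3 SD above library mean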
Mot1 SUMO dose: yeast SUMO pathway inhibition in dose response; shares compounds with SUMO Mot1 rescue; S. cerevisiae Mot1-301 galactose growth, ATP luminescence, 24 h; -100 = growth of slx-deleted rescue strain; growth activity, percent, % at 42 µM; 2,300 tested, under 10 active;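 active means Signal drops as the depositor expects, and the fitted half-maximal dose is no more than ten times the top valid tested dose; inconclusive means Poor fit, or a flat curve whose signal drops by 30% to 70%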;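 further: more negative values mean stronger growth rescue toward the control strain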
Each line names hits and unclear results; the compound was inactive in the other large screens (follow-up assays come after a bar, where shown).

O=C(N/N=C/C(Br)=C/c1ccccc1)c1n[nH]c2c1CCC2	SUMO Mot1 rescue 508 | Mot1 SUMO dose inactive
Cc1ccc(OCCCCN2CCCCC2)c(C)c1	none
Cc1ccc(SCCNC(=O)CN2C(=O)c3ccccc3S2(=O)=O)cc1	SUMO Mot1 rescue 398 | Mot1 SUMO dose inactive
CN(C)CCN(Cc1ccc(Cl)cc1)c1ccccn1	SUMO Mot1 rescue 558 | Mot1 SUMO dose inactive
CCOc1ccc(-n2cc(C(=O)NCCOC)c3cc(OC)c(OC)cc3c2=O)cc1	SUMO Mot1 rescue 810 | Mot1 SUMO dose inactive
CC1CCN(C(=O)C(=O)Nc2sc3c(c2C(N)=O)CC(C)(C)OC3)CC1	none
COc1ccc(C(=O)N/N=C(\C)c2ccccn2)cc1OC	none
COC(=O)CNC(=O)CSc1ccccn1	SUMO Mot1 rescue active | Mot1 SUMO dose inactive
COc1ccc([N+](=O)[O-])c2c(=O)ccoc12	SUMO Mot1 rescue 585 | Mot1 SUMO dose inactive
COCCCn1c(SCc2ccc(OC)cc2)nc2cc(OC)c(OC)cc2c1=N	none
CC(C)(C)C(=O)COC(=O)c1ccc(O)cc1	none
CCOc1ccc(-n2c(SCc3ccc(C#N)cc3)nnc2-c2cccnc2)cc1	none
O=C(c1ccccc1F)N1CCCc2ccccc21	SUMO Mot1 rescue 495 (no result: NALP1 inh) | Mot1 SUMO dose inactive
CCN(CC1COc2ccccc2O1)C(=S)NCCCN(C)C (centres undefined)	SUMO Mot1 rescue active | Mot1 SUMO dose inactive
Cc1ccc(CN2CCSc3ccc(C(=O)NCCCN4CCN(C)CC4)cc32)cc1	none
CC(=O)Nc1cc2nn(-c3ccccc3)nc2cc1Cl	SUMO Mot1 rescue 553.1 | Mot1 SUMO dose inactive
CC(C)(C)NS(=O)(=O)c1ccc(Oc2ncc(C(F)(F)F)cc2Cl)cc1	none
CCOc1ccc2nc(CN3CCN(Cc4ccccc4OCC)C(CCO)C3)ccc2c1 (centres undefined)	SUMO Mot1 rescue 511 | Mot1 SUMO dose inactive
COCc1[nH][nH]c(=O)c1C=Nc1ccc(OC(F)(F)F)cc1	SUMO Mot1 rescue 800.9 | Mot1 SUMO dose inactive
CCc1noc(C)c1C(=O)Nc1nc(-c2ccc(F)cc2)c(C)s1	Bfl-1 A1 inh inconclusive, SUMO Mot1 rescue 634.3 | Mot1 SUMO dose inactive
N#Cc1c(NC(=S)NC(=O)c2ccccc2)sc2c1CCN(CCc1ccccc1)C2	none
CCCCOc1ccc(C(=O)Nc2ccc(CN3CCOCC3)cc2)cc1	SUMO Mot1 rescue 362 | Mot1 SUMO dose inactive
CC1(C(=O)Nc2cccc(-n3cnnn3)c2)Cc2ccccc2C(=O)O1 (centres undefined)	SUMO Mot1 rescue 408 (no result: CHT inh, NALP1 inh, CHT PAM) | Mot1 SUMO dose inactive
O=C(NNC(=O)c1ccco1)c1csc(N2CCOCC2)n1	none (no result: NALP1 inh)
COc1ccc(-c2csc(Nc3cccnc3)n2)cc1OC	none (no result: SUMO Mot1 rescue)
CCCSc1nc(=O)n2cccc(C)c2n1	SUMO Mot1 rescue 626 | Mot1 SUMO dose inactive
O=C(COc1ncnc2c(Cl)cc(Cl)cc12)NCCC1=CCCCC1	SUMO Mot1 rescue 420 | Mot1 SUMO dose inactive
COc1cc(C)c(S(=O)(=O)NOCc2ccccc2)c(C)c1C	none
Cc1ccc(NC2CC(=O)N(c3ccc(N4CCCCC4)cc3)C2=O)cc1 (centres undefined)	SUMO Mot1 rescue 680 | Mot1 SUMO dose inactive
CCn1nccc1C(=O)Nc1ccccc1OC	SUMO Mot1 rescue 747.0 | Mot1 SUMO dose inactive
COc1ccc(C(=O)NC(=S)Nc2ccc(CN3CCCCC3)cc2)cc1Cl	SUMO Mot1 rescue 636 | Mot1 SUMO dose inactive
Cc1cccc(C(=O)OCC(=O)NC2CC2)c1O	none (no result: CHT inh, NALP1 inh, CHT PAM)
CSc1nsc(SCC(=O)Nc2cccc(C(=O)O)c2)n1	SUMO Mot1 rescue 782 | Mot1 SUMO dose inactive
O=C(NC(=S)NNC(=O)c1ccc(Cl)cc1Cl)c1cccnc1	none (no result: SUMO Mot1 rescue)
CC(NC(=O)c1cccs1)c1ccc(Br)cc1 (centres undefined)	SUMO Mot1 rescue 800 (no result: NALP1 inh) | Mot1 SUMO dose inactive
CC1CCN(C(=O)Cn2cnc3c2c(=O)n(C)c(=O)n3C)c2ccccc2S1 (centres undefined)	SUMO Mot1 rescue 761 | Mot1 SUMO dose inactive
C=CCC[C@H](Cc1ccc(F)cc1)C(=O)OC[C@H](C)NC(=O)[C@@H](CC=C)CC(=O)N[C@H](CO)Cc1ccccc1	none (no result: CHT inh, NALP1 inh, CHT PAM)
O=C(O/N=C/c1ccc(Br)cc1)c1ccc(F)cc1	none (no result: NALP1 inh)
O=C(CNC(=O)c1ccco1)NCc1ccc2c(c1)OCO2	none (no result: CHT inh, NALP1 inh, CHT PAM)
COc1ccccc1CNC(=O)[C@H](C)NC(=O)C1CCN(C(=O)[C@@H](N)CC(C)C)CC1	SUMO Mot1 rescue 617.8 | Mot1 SUMO dose inactive
COc1ccc2cc(S(=O)(=O)NC3CC(C)(C)NC(C)(C)C3)ccc2c1	none
CCOc1ncccc1-c1nc(-c2cccs2)no1	SUMO Mot1 rescue 916 | Mot1 SUMO dose inactive
COc1cccc(-c2ocnc2C(=O)Nc2ccc3c(c2)CCC3)c1	SUMO Mot1 rescue 430 | Mot1 SUMO dose inactive
COc1ccc(S(=O)(=O)N(CCCN2CCOCC2)Cc2cccc(OC)c2OC)cc1	none
CC(=O)N(C)c1cccc(-c2ccc3nnc(C)n3n2)c1	none
COc1ccc(CNC(=O)COC(=O)c2ccc(S(=O)(=O)NCc3ccco3)cc2)cc1	none (no result: CHT inh, NALP1 inh, CHT PAM)
Cc1ccc(NC(=O)CSCC(=O)Nc2ccccc2N2CCCC2)cc1	SUMO Mot1 rescue 421 (no result: NALP1 inh) | Mot1 SUMO dose inactive
C=CCn1c(Oc2ccc(C=O)cc2OCC)nc2c1c(=O)n(C)c(=O)n2C	none
CC(C)(C)NC(=O)NC(=O)CSc1ccc(S(=O)(=O)N2CCCCC2)cn1	none (no result: CHT inh, NALP1 inh, CHT PAM)
COc1ccc(Nc2oc(-c3cccs3)nc2C#N)cc1	SUMO Mot1 rescue 918.0 | Mot1 SUMO dose inactive
Cc1cc(S(=O)(=O)NC(C)c2nnc3ccccn23)ccc1Br (centres undefined)	none (no result: CHT inh, NALP1 inh, CHT PAM)
Cc1cccc(NC(=S)N(C)C)c1C	none
CC1CCN(c2nc3c(c(=O)n(C)c(=O)n3C)n2CCSc2nc3ccccc3o2)CC1	none (no result: Bfl-1 A1 inh, NALP3 yeast inh, SUMO Mot1 rescue, CHT inh, CHT PAM)
Cn1c(-c2sc3cc(C(F)(F)F)cnc3c2-c2cccs2)n[nH]c1=S	SUMO Mot1 rescue active | Mot1 SUMO dose inactive
O=C(CSc1nc(-c2ccccc2)nc2ccc(F)cc12)Nc1cccc(C(=O)O)c1	SUMO Mot1 rescue 535 (no result: NALP1 inh) | Mot1 SUMO dose inactive

Bioassay records from PubChem BioAssay.
